Shn3 inh set2: reduction of Shn3 3'UTR firefly luciferase signal, primary screen, Schnurri-3 inhibitor project, cell-based, Clone20 osteoblasts, set 2; 360,000 tested, 0.52% active; inhibition, % at 12.5 µM; AID 588674, 2011; Clone20 osteoblast Shn3 3'UTR firefly luciferase, 24 h;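 active = mean inhibition of at least 75% with every replicate also reaching 75%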;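 also: 0% = median of neutral control wells and 100% = pilot-screen positive control compound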
CF NFkB inh: inhibitors of PAF-induced NF-kB signaling, primary screen, cell-based, GFP fluorescence, uHTS; AID 588850, 2011; inhibition, % at 5 µM; 360,000 tested, 0.86% active; KKLEB NF-kB-GFP reporter, GFP fluorescence overnight;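 active = at least 50% inhibition at 5 µM, scaled per plate between neutral and stimulator controls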;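 also: PAF is a Pseudomonas aeruginosa culture filtrate used as stimulus; plate controls were PAF-stimulated DMSO wells for no effect and unstimulated DMSO wells for full effect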
HIF-2a block: HIF-2a reporter inhibitors, primary screen, luminescence, 786-0 RCC cells. inhibition, % at 18.8 µM. 786-0 RCC cells HIF-2a reporter, luciferase luminescence, overnight. AID 624352, 2012. 360,000 tested, 0.72% active;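 active = inhibition of the luminescence signal of 40% or more relative to plate controls, in a single-dose primary screen at 18.75 µM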
Peg3 prom inh: Peg3 promoter-driven luciferase inhibitors, primary screen, cell-based, HeLa, luciferase luminescence; HeLa PEG-Prom luciferase reporter, overnight; 360,000 tested, 1.7% active; inhibition, % at 20 µM;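 active = inhibition of at least 50% at 20 µM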
LMP1 NFkB inh: EBV LMP1-driven NF-kappaB luciferase reporter inhibitors, primary screen, cell-based, luminescence, single point | 350,000 tested, 0.69% active | LMP1-induced NF-kappaB luciferase reporter cells | inhibition, % at 12.5 µM; in the data active = inhibition above about 41%;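 also: 0% = neutral control wells and 100% = reference inhibitor control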
KKLEB tox: cytotoxicity in KKLEB CF airway cells, primary screen, cytotoxicity control for CF NF-kB inhibitor project, cell-based, uHTS, fluorescence assay plates; activity change (cytotoxicity), % at 5 µM; KKLEB CF airway cells viability, ATPlite luminescence, overnight; hits give low values; cells stimulated with P. aeruginosa culture filtrate; AID 602141, 2011; 360,000 tested, 0.36% active;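 active = corrected activity change at or below -50% at 5 µM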
Mdm2-MdmX confirm: retested Mdm2-MdmX interaction blockers, confirmation, cell-based, luminescence, single concentration, set 2 | AID 504601, 2011 | shares compounds with HIF-2a block | 740 tested, 99% active | inhibition, % at 8 µM | SaOS-2 split-luciferase Mdm2/MdmX complementation;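 active = mean inhibition of the luminescence signal across two replicates at or above 26 percent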
Target sequence (O15151 whole entry, looked up): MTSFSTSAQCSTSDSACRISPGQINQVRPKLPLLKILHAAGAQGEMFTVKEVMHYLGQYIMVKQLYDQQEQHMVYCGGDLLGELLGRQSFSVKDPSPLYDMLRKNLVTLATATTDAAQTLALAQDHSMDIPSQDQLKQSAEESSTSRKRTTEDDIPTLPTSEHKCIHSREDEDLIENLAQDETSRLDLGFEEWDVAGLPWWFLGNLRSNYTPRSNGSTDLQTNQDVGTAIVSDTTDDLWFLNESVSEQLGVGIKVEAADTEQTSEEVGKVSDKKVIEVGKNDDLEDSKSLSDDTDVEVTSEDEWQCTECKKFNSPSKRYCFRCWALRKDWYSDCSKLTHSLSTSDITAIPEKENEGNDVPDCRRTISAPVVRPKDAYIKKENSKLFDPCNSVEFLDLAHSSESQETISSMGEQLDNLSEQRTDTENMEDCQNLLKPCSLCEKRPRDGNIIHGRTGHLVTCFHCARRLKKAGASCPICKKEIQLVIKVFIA
Target sequence (Q00987 whole entry, looked up): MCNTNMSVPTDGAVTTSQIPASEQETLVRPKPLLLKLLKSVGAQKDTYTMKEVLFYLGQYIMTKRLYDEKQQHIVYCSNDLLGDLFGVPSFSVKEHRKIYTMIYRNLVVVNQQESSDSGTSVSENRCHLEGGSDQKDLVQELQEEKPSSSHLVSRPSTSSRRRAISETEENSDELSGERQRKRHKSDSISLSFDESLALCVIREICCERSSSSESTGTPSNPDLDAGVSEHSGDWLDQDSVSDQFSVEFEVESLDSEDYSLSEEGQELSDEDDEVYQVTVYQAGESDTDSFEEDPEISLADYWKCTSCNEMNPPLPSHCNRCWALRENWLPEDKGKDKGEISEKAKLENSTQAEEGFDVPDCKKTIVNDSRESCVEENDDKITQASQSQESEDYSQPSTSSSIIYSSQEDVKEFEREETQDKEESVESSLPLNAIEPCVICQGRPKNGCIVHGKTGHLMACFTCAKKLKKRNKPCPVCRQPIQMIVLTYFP
HIF-2a inh conf: HIF-2a reporter inhibitor retest, confirmation, luminescence, 786-0 RCC cells; inhibition, % at 18.8 µM; HIF-2a luciferase reporter luminescence, overnight; shares compounds with HIF-2a block; 1,800 tested, 56% active;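 active = mean inhibition across four replicates of at least 40 percent at the single tested concentration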
HIF-1a counter: HIF-1a luciferase reporter signal reduction – MiaPaCa-2 cells, single concentration, counter-screen for HIF-2a inhibitor project, confirmation | shares compounds with HIF-2a block | MiaPaCa-2 HIF-1a luciferase reporter, desferoxamine, overnight | inhibition, % at 18.8 µM | 1,800 tested, 72% active | AID 651589, 2012;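 active = mean inhibition of the reporter signal across four replicates at the single tested dose of 50% or more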
Numbers without * were called inactive. In the library only some 2.9% were active in any assay of this set; here they are far more common.

`CC(C)[C@H](N)C(=O)N[C@H]1CCC2C3CC=C4C[C@@H](O)CC[C@]4(C)C3CC[C@@]21C` (stereo partly specified) gave Shn3 inh set2 20, CF NFkB inh 8, HIF-2a block 55*, Peg3 prom inh 92*, LMP1 NFkB inh -26, KKLEB tox -72*, HIF-2a inh conf 2 and HIF-1a counter 90*.
For CC[C@H](C)[C@@H](C(=O)N1CCNCC1)n1cc([C@@H](N)CO)nn1 the results were Shn3 inh set2 1, CF NFkB inh -2, HIF-2a block 12, Peg3 prom inh -4, LMP1 NFkB inh -5 and KKLEB tox -2.
Screening COc1ccc(-c2coc3c(C(=O)NCCN(C)C)cccc23)c(C)c1 returned Shn3 inh set2 27, CF NFkB inh -5, HIF-2a block 3, Peg3 prom inh 28 and KKLEB tox 3.
`CC(=O)Nc1cccc(NC(=O)C2CC(=O)N(C3CCCCC3)C2)c1` (stereo unspecified) gave Shn3 inh set2 -7, CF NFkB inh 4, HIF-2a block 5, Peg3 prom inh 9, LMP1 NFkB inh -8 and KKLEB tox 4.
CC(=O)N(c1ccccc1Cl)S(=O)(=O)c1ccc(Cl)cc1 was read as Shn3 inh set2 0, CF NFkB inh 26, HIF-2a block 14, Peg3 prom inh 14, LMP1 NFkB inh 5 and KKLEB tox -7.
For CC(C)(C)c1ccc(C(=O)NCCCN2CCN(CCCNC(=O)c3ccc(C(C)(C)C)cc3)CC2)cc1 the results were Shn3 inh set2 83, CF NFkB inh 21, HIF-2a block 73*, Peg3 prom inh 109*, LMP1 NFkB inh -4, KKLEB tox -71* and Mdm2-MdmX confirm 102*.
`O=C(NC1(C(F)(F)F)OCCO1)c1ccc(F)cc1` gave Shn3 inh set2 4, CF NFkB inh 0, HIF-2a block 7, Peg3 prom inh -2, LMP1 NFkB inh -8 and KKLEB tox 2.
CS(=O)(=O)c1nc(-c2ccc(F)cc2)cc(C(F)(F)F)n1 was read as Shn3 inh set2 89*, CF NFkB inh 92*, HIF-2a block 95*, Peg3 prom inh 106*, LMP1 NFkB inh -25, KKLEB tox -96*, HIF-2a inh conf 55* and HIF-1a counter 102*.
Cc1ccc(C(C)C)c(OCc2nn(CC(=O)c3ccc(Cl)cc3)c3[n+]2CCCCC3)c1 was read as Shn3 inh set2 49, CF NFkB inh 41, HIF-2a block 49*, Peg3 prom inh 112*, LMP1 NFkB inh -5, KKLEB tox -25, HIF-2a inh conf 16 and HIF-1a counter 106*.
CCn1c(COc2cccc3cccnc23)nnc1SC(F)F was read as Shn3 inh set2 4, CF NFkB inh -2, HIF-2a block -10, Peg3 prom inh -4, LMP1 NFkB inh -9 and KKLEB tox -5.
COc1ccc(C[C@H](N)C(=O)N[C@H]2[C@@H](O)[C@H](n3cnc4c(N(C)C)ncnc43)O[C@@H]2CO)cc1 was read as Shn3 inh set2 5, CF NFkB inh -18, HIF-2a block 95*, Peg3 prom inh 102*, LMP1 NFkB inh -21, KKLEB tox 7, Mdm2-MdmX confirm 103*, HIF-2a inh conf 95* and HIF-1a counter 105*.

Compound activity from PubChem BioAssay.
